# Laboratory results as given in PubChem BioAssay (NCATS).
# Inconclusive results are not listed. For some assays here: Entries with a potency or affinity are not part of this list. Active and inactive are the calls of the source.
# Tests used:
# [1] = Ebola virus entry assay, reporter ratio channel; AC50: Channel type: primary unless noted; outcome: Channel type: primary unless noted
# [2] = Ebola virus entry assay, blue channel (ratio component)
# [3] = Ebola virus entry cell assay, ratio channel
# [4] = Ebola virus entry reporter assay, green channel fluorescence
# [5] = qHTS assay for measurement of the activity of small molecule inhibitors on Zika virus induced Caspase-3 activity in human iPSC derived neural progenitor cells (hNPCs) (AID 1224857; active = well fitted curve in the direction sought with a large enough effect; an effect the other way counts as inactive or inconclusive; note: nearly all actives have a fitted effect of over 65% in size)
# In short: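 Cells were plated at 350 per well and grown 16 to 20 hours. Compound pretreatment lasted one hour, after which ZIKV (2 FFU/cell) was added for 6 hours. Percent inhibition was normalized between uninfected and infected controls.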
# [6] = qHTS assay for measurement of the activity of small molecule inhibitors on Zika virus induced Caspase-3 activity in human astrocytoma cells (AID 1224859; active = well fitted curve in the direction sought with a large enough effect; an effect the other way counts as inactive or inconclusive)
# In short: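 Percent inhibition of virus-induced caspase-3/7 signal is calculated against uninfected and ZIKV-infected control cells. Cells are SNB-19, infected at 2 FFU/cell for 6 h after 1 h compound exposure.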
# [7] = qHTS assay to identify small molecule inhibitors of chordoma cells - UCH-1 (AID 1259355; active = well fitted curve in the direction sought with a large enough effect; an effect the other way counts as inactive or inconclusive; note: nearly all actives have a fitted effect of over 55% in size)
# In short: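 Seed 800 cells per well; incubate overnight at 37 C, 5% CO2. Add test compounds (15 concentrations), then the auranofin–topoisomerase-agent combination. Incubate 48hr, add CellTiter-Glo, wait 30min, read luminescence.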
# [8] = qHTS assay to identify small molecule inhibitors of chordoma cells - UCH-2 (AID 1259356; active = well fitted curve in the direction sought with a large enough effect; an effect the other way counts as inactive or inconclusive; note: series mostly up to about 46 µM)
# [9] = Immunotoxin (HA22) sensitization/mitigation study. Vehicle arm (PBS) (AID 1159510); note: potency is the fitted concentration of half-maximal effect
# [10] = Immunotoxin (SS1P) sensitization/mitigation study. Vehicle arm (DMEM) (AID 1159513); note: potency is the fitted concentration of half-maximal effect
structure (smiles),measurement,setting,value
C[N+](C)(C)CC(O)CC(=O)[O-] (centres undefined),outcome,[1],inactive
same,outcome,[2],inactive
same,outcome,[3],inactive
O=C1CN=C(c2ccccc2)c2cc([N+](=O)[O-])ccc2N1,outcome,[1],inactive
same,outcome,[2],inactive
same,outcome,[4],inactive
same,outcome,[3],inactive
same,outcome,[5],inactive
same,outcome,[6],inactive
same,outcome,[7],inactive
Cc1nnc(SCC2=C(C(=O)O)N3C(=O)[C@@H](NC(=O)Cn4cnnn4)[C@H]3SC2)s1,outcome,[1],inactive
same,outcome,[2],inactive
same,outcome,[3],inactive
CCN1CC(CCN2CCOCC2)C(c2ccccc2)(c2ccccc2)C1=O (centres undefined),outcome,[1],inactive
same,outcome,[2],inactive
same,outcome,[3],inactive
COCCCOc1ccnc(CS(=O)c2nc3ccccc3[nH]2)c1C (centres undefined),outcome,[1],inactive
same,outcome,[2],inactive
same,outcome,[4],inactive
same,outcome,[3],inactive
CC1COc2c(N3CCN(C)CC3)c(F)cc3c(=O)c(C(=O)O)cn1c23 (centres undefined),outcome,[1],inactive
same,outcome,[2],inactive
same,outcome,[4],inactive
same,outcome,[3],inactive
NC(=O)N1c2ccccc2C=Cc2ccccc21,outcome,[1],inactive
same,outcome,[2],inactive
same,outcome,[4],inactive
same,outcome,[3],inactive
CCS(=O)(=O)CCn1c([N+](=O)[O-])cnc1C,outcome,[1],inactive
same,outcome,[2],inactive
same,outcome,[4],inactive
same,outcome,[3],inactive
CNCCCC12CCC(c3ccccc31)c1ccccc12,outcome,[1],inactive [Channel type: confirmation]
same,outcome,[2],inactive
same,AC50,[3],3.16 µM (active)
CC(C)N(CCC(C(N)=O)(c1ccccc1)c1ccccn1)C(C)C (centres undefined),outcome,[1],inactive
same,outcome,[2],inactive
same,outcome,[4],inactive
same,outcome,[3],inactive
same,outcome,[6],inactive
same,outcome,[7],inactive
same,outcome,[8],inactive
CCC1(C)CC(=O)NC1=O (centres undefined),outcome,[1],inactive
same,outcome,[2],inactive
same,outcome,[4],inactive
same,outcome,[3],inactive
Nc1ccc(S(=O)(=O)c2ccc(N)cc2)cc1,outcome,[1],inactive
same,outcome,[2],inactive
same,outcome,[4],inactive
same,outcome,[3],inactive
CO[C@@]1(NC(=O)Cc2cccs2)C(=O)N2C(C(=O)O)=C(COC(N)=O)CS[C@@H]21,outcome,[1],inactive
same,outcome,[2],inactive
same,outcome,[4],inactive
same,outcome,[3],inactive
Nc1nc2ccc(OC(F)(F)F)cc2s1,outcome,[1],inactive
same,outcome,[2],inactive
same,outcome,[4],inactive
same,outcome,[3],inactive
same,Potency,[9],23.5 µM (active)
NCC[C@H](O)C(=O)N[C@@H]1C[C@H](N)[C@@H](O[C@H]2O[C@H](CN)[C@@H](O)[C@H](O)[C@@H]2O)[C@H](O)[C@@H]1O[C@H]1O[C@H](CO)[C@@H](O)[C@H](N)[C@@H]1O,outcome,[1],inactive
same,outcome,[2],inactive
same,outcome,[4],inactive
same,outcome,[3],inactive
NC(N)=NC(=O)Cc1c(Cl)cccc1Cl,outcome,[1],inactive
same,outcome,[2],inactive
same,outcome,[4],inactive
same,outcome,[3],inactive
C[C@H](CS)C(=O)N1CCC[C@H]1C(=O)O,outcome,[1],inactive
same,outcome,[2],inactive
same,outcome,[4],inactive
same,outcome,[3],inactive
Cc1noc(NS(=O)(=O)c2ccc(N)cc2)c1C,outcome,[1],inactive
same,outcome,[2],inactive
same,outcome,[4],inactive
same,outcome,[3],inactive
C#CCN[C@@H]1CCc2ccccc21,outcome,[1],inactive
same,outcome,[2],inactive
same,outcome,[4],inactive
same,outcome,[3],inactive
C[N+]1(C)CCCC(OC(=O)C(O)(c2ccccc2)c2ccccc2)C1 (centres undefined),outcome,[1],inactive
same,outcome,[2],inactive
same,outcome,[4],inactive
same,outcome,[3],inactive
NS(=O)(=O)c1cc2c(cc1C(F)(F)F)NC(Cc1ccccc1)NS2(=O)=O (centres undefined),outcome,[1],inactive
same,outcome,[2],inactive
same,outcome,[3],inactive
COc1c(N2C[C@@H]3CCCN[C@@H]3C2)c(F)cc2c(=O)c(C(=O)O)cn(C3CC3)c12,outcome,[1],inactive
same,outcome,[2],inactive
same,outcome,[4],inactive
same,outcome,[3],inactive
CC[C@H]1OC(=O)[C@H](C)[C@@H](O[C@H]2C[C@@](C)(OC)[C@@H](O)[C@H](C)O2)C(C)[C@@H](O[C@@H]2O[C@H](C)C[C@H](N(C)C)[C@@H]2O)[C@](C)(OC)C[C@@H](C)C(=O)[C@H](C)[C@@H](O)[C@]1(C)O (some centres undefined),outcome,[1],inactive [Channel type: confirmation]
same,outcome,[2],inactive
same,AC50,[3],7.94 µM (active)
CC(C)[C@H](N)C(=O)OCCOCn1cnc2c(=O)[nH]c(N)nc21,outcome,[1],inactive
same,outcome,[2],inactive
same,outcome,[4],inactive
same,outcome,[3],inactive
C[C@]12CCC(=O)C=C1CC[C@H]1[C@@H]3CC[C@](O)(C(=O)CO)[C@@]3(C)C[C@H](O)[C@@]12F,outcome,[1],inactive
same,outcome,[2],inactive
same,outcome,[4],inactive
same,outcome,[3],inactive
S=c1nc[nH]c2nc[nH]c12,outcome,[1],inactive
same,outcome,[2],inactive
same,outcome,[4],inactive
same,outcome,[3],inactive
same,Potency,[9],0.605 µM (active)
same,Potency,[10],0.605 µM (active)
NS(=O)(=O)c1cc(C2(O)NC(=O)c3ccccc32)ccc1Cl (centres undefined),outcome,[1],inactive
same,outcome,[2],inactive
same,outcome,[3],inactive
C[C@](N)(Cc1ccc(O)cc1)C(=O)O,outcome,[1],inactive
same,outcome,[2],inactive
same,outcome,[3],inactive
COc1cccc2c1C(=O)c1c(O)c3c(c(O)c1C2=O)C[C@@](O)(C(C)=O)C[C@H]3O[C@H]1C[C@H](N)[C@H](O)[C@H](C)O1,outcome,[1],inactive [Channel type: confirmation]
same,outcome,[2],inactive
same,AC50,[3],5.62 µM (active)
CN1C(CSCC(F)(F)F)Nc2cc(Cl)c(S(N)(=O)=O)cc2S1(=O)=O (centres undefined),outcome,[1],inactive
same,outcome,[2],inactive
same,outcome,[3],inactive
